Shown are actives, neighbours in structure and some others; about 6.9% of the full set was active somewhere.
Cy5 interf NS3h: Cy5 fluorescence quenchers or enhancers, artefact control for HCV NS3 helicase inhibitor project, biochemical, ChemBridge library, Cy5 readout; Cy5-dT15 DNA with NS3h, fluorescence interference; actives lie on both sides; signal over control mean, under 1 quenches; fluorescence interference ratio at 100 µM; 16,000 tested, 6% active;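 active means compound fluorescence over control fluorescence at most 0.8, a quencher, or at least a set upper limit, an enhancer; inactive means ratio between 0.8 and the set upper limit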
HCV NS3h FP: HCV NS3 helicase inhibitors, primary screen, biochemical, fluorescence polarization, ChemBridge library; NS3h Cy5-dT15 DNA binding; inhibition, % at 100 µM; 16,000 tested, 1.6% active; AID 687043, 2013;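 active means inhibition above the average over every tested compound plus 3 SD, cut at about 40% in these data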
Starred values were filed as active, the others as inactive.

SMILES	Cy5 interf NS3h	HCV NS3h FP
Cc1cccc(/C(N)=N\OC(=O)Cc2ccc(Cl)cc2)c1	0.95	-6
O=C(Oc1ccc(Oc2ccccc2)cc1)c1ccc(Br)o1	1.2*	10
COc1ccc(C2CC(C(F)(F)F)n3ncc(C(=O)Nc4ccccc4SC)c3N2)cc1 (stereo unspecified)	1	8
CS(=O)(=O)N(CC(=O)O)c1ccc(Cl)cc1	1.1	4
Cc1c(NC(=O)/C=C/c2ccc(Br)cc2)c(=O)n(-c2ccccc2)n1C	1	2
O=Cc1ccc(OC(=O)c2sc3ccccc3c2Cl)cc1	1	4
O=C(Nc1ccc(F)cc1)/C(=C\c1cccs1)NC(=O)c1ccccc1	1	2
O=C(Oc1cccc2ccccc12)c1ccco1	0.57*	3
COc1ccc(Cl)cc1NC(=O)c1nn2c(c1Cl)NC(c1cccs1)CC2C(F)(F)F (stereo unspecified)	1.1	5
CCOC(=O)C1=C(C)N=c2s/c(=C/c3ccc(I)o3)c(=O)n2C1c1ccccc1OC (stereo unspecified)	0.73*	13
CCC(=O)Nc1ccc(S(=O)(=O)N2CCCCCC2)cc1	0.74*	-9
Cc1ccc2oc(-c3ccc(NC(=O)c4cc5ccccc5o4)cc3)nc2c1	0.96	2
c1ccc(Nc2ccc3nc4ccccc4nc3c2)cc1	0.55*	15
O=C(/C=C/c1ccccc1)NC(=S)Nc1cccc(NC(=O)c2cccc(Cl)c2)c1	1.1	-31
COc1cc(OC)c([N+](=O)[O-])cc1C=O	0.65*	9
C=CCOC(=O)C1=C(C)NC(=S)NC1c1ccc(OC)cc1 (stereo unspecified)	0.99	24
Cc1cc(C)n(S(=O)(=O)c2ccc3c(c2)C(=O)c2cc(S(=O)(=O)n4nc(C)cc4C)ccc2-3)n1	0.64*	-57
CC(C)c1ccc(C(=O)Nc2ccc(Cl)cn2)cc1	1	2
COc1ccc(NC(=O)CN(c2cccc([N+](=O)[O-])c2)S(=O)(=O)c2ccccc2)cc1	1	-2
CCOc1ccc(-c2cc(C)n3nc(C(=O)Nc4ccc(C(C)=O)cc4)cc3n2)cc1	0.67*	4
O=c1nc(-c2ccccc2)c2cc(OC(F)(F)F)ccc2[nH]1	0.9	19
CCOc1ccc(-c2cc(C)n3nc(C(N)=O)cc3n2)cc1	0.63*	6
C=CCc1c(C)nc2c(C)c(-c3ccc(C)cc3)[nH]n2c1=O	1.1	20
COc1ccc(/C=C/C(=O)N(C(C)C)C(C)C)cc1Br	1	8
CC(=O)NC1=C(N(C)C)C(=O)c2ccccc2C1=O	0.91	-21
SMILES	Cy5 interf NS3h	HCV NS3h FP
COc1ccc(NCCC(=O)c2ccc(Cl)c(Cl)c2)cc1	1	5
COc1ccc(OC)c(NC(=S)NC(NC(=O)c2cccc(C)c2)C(Cl)(Cl)Cl)c1 (stereo unspecified)	1.1	-7
COC(=O)c1ccc(-n2c(C)cc(/C=C3\C(=O)NC(=O)N(c4ccc(OC)cc4)C3=O)c2C)cc1	0.99	5
Cc1ccc(OCCOCCOc2ccc(/C=c3\sc4nc5ccccc5n4c3=O)cc2)cc1	1.3*	9
CCC(CO)Nc1cc(N2CCOCC2)ccc1[N+](=O)[O-] (stereo unspecified)	0.73*	14
CC(=O)c1ccc(NC(=S)NC(NC(=O)c2ccc(Cl)cc2Cl)C(Cl)(Cl)Cl)cc1 (stereo unspecified)	1	0
CCc1ccccc1NC(=O)CN(c1ccc(F)cc1)S(=O)(=O)c1ccccc1	1	13
CSc1ccc(S(=O)(=O)N(CC(=O)Nc2cccc(C)c2)c2ccc(C)cc2)cc1	0.7*	22
O=S(=O)(Oc1ccccc1)c1cc(Cl)ccc1Cl	0.94	14
O=C(CCCC(=O)OCC(F)(F)C(F)F)Nc1ccc(NC(=O)CCCC(=O)OCC(F)(F)C(F)F)cc1	0.62*	3
CC(=C\c1ccccc1)/C=C1/SC(=O)N(c2ccc(Cl)cc2)C1=O	0.78*	16
Cc1ccccc1OCCOc1ccc(/C=c2\sc3nc4ccccc4n3c2=O)cc1	1.1	13
CN1C(=O)C(=Cc2ccc(-c3ccccc3C(=O)O)o2)C(=O)N(C)C1=O	1.1	39
CC(=O)c1ccc(Oc2ccc([N+](=O)[O-])cc2)cc1	0.64*	10
O=C(Nc1ccccc1O)c1ccc2c(c1)C(=O)N(c1cccc(C(=O)c3ccccc3)c1)C2=O	1	0
CC1=C(C#N)C(c2ccccc2C(F)(F)F)C2=C(CC(C)(C)CC2=O)N1 (stereo unspecified)	1	6
N#Cc1sc2nc(C3CC3)cc(-c3ccc(F)cc3)c2c1N	0.98	6
O=C(Nc1ccccc1)C12CC3CC(CC(C3)C1)C2	0.96	16
NC(=O)COc1ccc(/C=c2/sc3n(c2=O)CCCN=3)cc1	1.2*	10
C=CCOc1ccc(/C=C2\SC(=S)N(c3ccc(OC)cc3)C2=O)cc1OC	0.73*	14
O=C(/C=C/c1ccccc1)Nc1ccc2ccccc2n1	0.99	9
CC(C)(C)N1C(=O)NC(=O)C(=Cc2ccc([N+](=O)[O-])s2)C1=O	0.88	40
O=C(c1nn2c(c1Cl)NC(c1cccs1)CC2C(F)(F)F)N1CCOCC1 (stereo unspecified)	0.67*	1
CS(=O)(=O)N1CCN(Cc2cccc3ccccc23)CC1	0.69*	10
COc1cc(/C=N\Nc2nn[nH]n2)ccc1O	0.87	-6
SMILES	Cy5 interf NS3h	HCV NS3h FP
CC(=O)N1CC(c2ccccc2)CC1=O (stereo unspecified)	1.1	4
CCOc1cc(C=C2C(=O)NC(=S)NC2=O)cc(Br)c1OCCOc1ccccc1C	0.95	13
COc1cccc2cc(C(=O)OCC(=O)c3ccc([N+](=O)[O-])cc3)c(=O)oc12	0.85	-2
CCCCOc1ccc(NC(=O)C2CC(=O)N(c3ccc(C)cc3)C2)cc1 (stereo unspecified)	0.97	12
COc1cc(/C=C2\SC(=S)N(CC(C)C)C2=O)ccc1O	0.8*	17
Cc1ccc(C(=O)Nc2ccc(S(=O)(=O)N3CCCC3)cc2)cc1	1.1	10
O=C(Nc1nc2ccccc2n1Cc1ccc(Cl)cc1)c1ccccc1	0.74*	23
O=C(N/N=C/c1ccccc1O)c1cncc(Br)c1	0.98	11
O=C1ON=C(c2ccc(Cl)cc2)/C1=C/c1ccccc1Cl	0.94	9
COc1ccc(C(CC(=O)c2ccccc2)S(=O)(=O)c2ccc(C)cc2)cc1 (stereo unspecified)	0.64*	14
Cc1c(C)c2ccc(OCC(=O)N(C)C)cc2oc1=O	1	3
O=C(N/N=C(\c1ccccc1)C(F)(F)F)c1ccncc1	1	5
O=C1/C(=C/c2ccccc2OCc2ccc([N+](=O)[O-])cc2)SC(=S)N1c1ccccc1	0.75*	12
CN(C)/C(=N\OC(=O)c1ccc([N+](=O)[O-])cc1)c1nonc1N	0.67*	19
C=C(Br)n1c(COc2ccccc2)nc2ccccc21	0.92	12
O=C(Nc1ccc(F)cc1F)c1nn2c(c1Cl)NC(c1cccs1)CC2C(F)(F)F (stereo unspecified)	0.74*	12
O=C1NC(=O)N(Cc2ccccc2)C(=O)/C1=C/c1cccs1	0.83	25
O=C(NCc1ccccc1)c1nn2c(c1Br)NC(c1cccs1)CC2C(F)(F)F (stereo unspecified)	0.99	10
COC(=O)c1cccc(N2C(=O)c3ccc(Oc4ccc(NC(C)=O)cc4)cc3C2=O)c1	1.3*	-25
COc1cc(/C=C2/SC(=S)N(c3ccccc3)C2=O)cc(Cl)c1OCc1ccccc1	1	7
COc1cc(/C=C2/C(=O)N(c3ccccc3)N=C2C)cc(I)c1O	0.69*	17
COc1ccc(S(=O)(=O)N(CCc2ccccc2)CC(=O)Nc2ccc(Br)cc2)cc1OC	1	11

Compound activity from PubChem BioAssay.
